# Vif-A3G inh: blocks the Vif interaction with human APOBEC3G | HeLa A3G-eYFP + Vif (tagged APOBEC3G with the HIV-1 protein that degrades it), YFP fluorescence, overnight | 410,000 tested, 0.076% active | AID 602310 | Potency, µM (series often up to 46.1 µM), for inactives: at the highest dose activity, negative = active, actives largely listed as inhibitors; note: potency is the fitted concentration of half-maximal effect; % is set by controls: 0 for no effect and ±100 for the full control effect; nearly all actives have a fitted effect of over 60% in size
# Target sequence (Q9HC16 whole entry, looked up): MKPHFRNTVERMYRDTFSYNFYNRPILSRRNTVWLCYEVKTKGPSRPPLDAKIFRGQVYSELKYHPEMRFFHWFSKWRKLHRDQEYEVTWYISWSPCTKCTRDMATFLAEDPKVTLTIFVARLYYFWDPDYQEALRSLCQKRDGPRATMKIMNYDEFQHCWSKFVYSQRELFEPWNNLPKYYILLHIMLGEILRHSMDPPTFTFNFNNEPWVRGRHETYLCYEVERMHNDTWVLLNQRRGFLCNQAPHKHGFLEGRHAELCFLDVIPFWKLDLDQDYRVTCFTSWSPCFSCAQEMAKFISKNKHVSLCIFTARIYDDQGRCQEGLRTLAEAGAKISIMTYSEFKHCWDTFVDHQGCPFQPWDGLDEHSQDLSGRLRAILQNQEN
#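 Read-out is eYFP fluorescence (Ex 488/Em 500-530) from Vif-expressing HeLa A3G-eYFP cells; more signal means A3G escaped Vif-mediated degradation. Cells plated overnight, compound pinned in, incubated overnight at 37 deg C.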
# Vif-APOBEC3F blk: blocks the Vif interaction with APOBEC3F | HeLa A3F-eYFP + Vif (tagged APOBEC3F with the HIV-1 protein that degrades it), YFP fluorescence increase | Potency, µM (series often up to 46.1 µM), inactives show at the top dose activity, negative = active | 390,000 tested, 0.2% active | AID 602313; note: potency is the fitted concentration of half-maximal effect; % of control where 0% means no effect; nearly all actives have a fitted effect of over 65% in size
#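 Fluorescence increase (Ex 488/Em 500-530) after overnight compound treatment at 37 deg C flags inhibition of Vif-driven A3F-eYFP loss in stable HeLa A3F-eYFP/Vif cells seeded overnight beforehand.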
# MBNL1 CUG block: MBNL1-poly(CUG) RNA binding inhibition; Q9NR56; TR-FRET MBNL1-His/biotin-(CUG)12 binding, 665/545 ratio; Potency, µM (top dose mostly 57.5 µM), for inactives: at the top dose activity change, negative = inhibition, most hits filed as inhibitors; 280,000 tested, 0.036% active; active = well fitted inhibition curve with a large enough effect in the signal ratio, with a control signal flat, not every such curve was filed as active; inconclusive = small, poorly fitted or top-dose-only effect, or effect the other way, or a change in a side signal; inactive = no such curve, though single readings can be large or run the other way; the % refers to the signal ratio; note: potency is the fitted concentration of half-maximal effect; % is set by controls: 0 for no effect and ±100 for the full control effect
#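 Compound titration spanned 92 nM–58 uM against the MBNL1-His/biotin-(CUG)12 complex. After 60 min at room temperature with 5 nM streptavidin-XL665 and 0.055 ng/ul terbium anti-His, ratiometric 665/545 nm emission (Ex 340 nm) normalized to controls.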
# TSG101-PTAP inh: blocks PTAP/TSG101 interaction to inhibit HIV-1 budding. 340,000 tested, under 10 active. Fluorescence polarization, FITC-PTAP peptide / Tsg101 binding. Potency, µM (highest dose often 115 µM), for the others: at the highest dose activity change, negative = inhibition, usual class: inhibitors. Q99816. AID 493005; active = well fitted inhibition curve with a large enough effect in the main read-out, with a control signal flat, not every such curve was filed as active; inconclusive = small, poorly fitted or top-dose-only effect, or effect the other way, or a change in a side signal; inactive = no such curve, though single readings can be large or run the other way; note: potency is the fitted concentration of half-maximal effect; % of control where 0% means no effect
# Target sequence (Q99816 whole entry, looked up): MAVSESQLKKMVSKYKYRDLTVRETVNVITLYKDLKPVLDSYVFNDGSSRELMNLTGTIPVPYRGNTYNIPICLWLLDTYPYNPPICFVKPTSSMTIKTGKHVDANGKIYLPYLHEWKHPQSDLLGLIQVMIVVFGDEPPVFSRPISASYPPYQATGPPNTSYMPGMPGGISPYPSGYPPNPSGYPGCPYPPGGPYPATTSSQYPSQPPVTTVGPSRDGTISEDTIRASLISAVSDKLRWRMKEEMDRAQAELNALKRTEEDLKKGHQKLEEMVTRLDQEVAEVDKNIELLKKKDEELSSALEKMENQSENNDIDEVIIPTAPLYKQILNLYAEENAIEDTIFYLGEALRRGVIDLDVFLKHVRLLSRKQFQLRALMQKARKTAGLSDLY
#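 Steps: Tsg101 binding domain dispensed (10 uM final), compounds pinned in DMSO, FITC-labeled PTAP-motif peptide added (50 nM final); after 20 min binding at room temperature, polarization measured.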
# CBFb-RUNX1 inh: CBF-beta/RUNX1 interaction disruption | Potency, µM (top dose mostly 59.8 µM), inactives show at the highest dose activity, negative = inhibition, actives largely listed as inhibitors | 230,000 tested, under 10 active | AlphaScreen CBFb-His/RUNX1-biotin binding, biochemical | Q01196+Q13951 | AID 1477; note: % of control where 0% means no effect
#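 Room-temperature protein-protein interaction test with 30 nM each of His-tagged CBF-beta and biotinylated RUNX1, 15 min with compound, then 90 min with nickel plus streptavidin beads. Signal read in AlphaScreen mode.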
# Epigenetic derep: regulators of epigenetic silencing causing reporter derepression in mouse cells. murine LDR cells, GFP reporter derepression, 30 h. AID 1865. 280,000 tested, 0.2% active. Potency, µM (doses to about 53.9 µM), for the others: at the top dose GFP activation, actives largely listed as activators; note: potency is the fitted concentration of half-maximal effect; % of control where 0% means no effect; nearly all actives have a fitted effect of over 60% in size
#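 Murine LDR cells bearing a silenced CMV-driven GFP reporter were exposed to compound for 30 h at 37 C. After PBS washes, GFP-positive cells (20-120 um objects) counted by laser-scanning microplate cytometry.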
# An asterisk follows results filed as active; ? = inconclusive; / = no result given; [ ] = another dose, or the depositor's remark. In the library only some 0.37% were active in any assay of this set; here they are far more common. Unless noted, calls come from the whole dose curve; as a rule, active = well fitted curve in the direction sought with a large enough effect; inconclusive = small, poorly fitted or top-dose-only effect, or another doubt; inactive = no such curve, though single readings can be large; an effect the other way counts as inactive or inconclusive.
SMILES,Vif-A3G inh,Vif-APOBEC3F blk,MBNL1 CUG block,TSG101-PTAP inh,CBFb-RUNX1 inh,Epigenetic derep
CCCCCCC[n+]1ccc(/C=C/c2c(C)[nH]c3ccccc23)c2ccccc21,9%,/,/,/,/,/
c1cncc(-c2nc(NCc3cccs3)c3ccccc3n2)c1,-8%,18µM*,1%,1%,6%,-5%
O=[N+]([O-])c1ccc(C2=Nc3cc(Cl)ccc3OC2)cc1,-5%,25µM*,41%,2%,-16%,2%
N#CC(C#N)=C(N)CSc1cccc[n+]1[O-],2%,?,-2%,1%,16%,8.9µM*
O=C(O)CCCNc1cc(N2CCN(C(=O)c3ccco3)CC2)c2noc3c2c1C(=O)c1ccccc1-3,22µM*,?,?,?,/,/
COc1cc(OC)c(/C=C/c2cc[n+](C)c3ccccc23)c(OC)c1,2%,/,/,/,/,/
CNC(=O)c1c(NC(=O)c2nc(SCc3ccc(C)cc3)ncc2Cl)sc2c1CCCC2,-2%,-7%,/,/,/,22µM*
SCc1nc2ccccc2[nH]1,-3%,/,/,/,/,/
CN(C)c1ccc(/C=C2\C(Cl)=Cc3ccccc32)cc1,-8%,/,/,/,/,/
Cc1c(Br)cnc2ccccc12,-12%,/,/,/,/,/
C=C(C)C(=O)Oc1ccc(N2C(=O)CCC2=O)cc1,0%,?,2%,1%,-22%,22µM*
O=C(OCC12CC3CC(CC(C3)C1)C2)c1ccc(NCc2cc(O)ccc2O)cc1,-15%,22µM*,/,0%,/,/
CN(C)c1ccc(-c2nnc(SCC(=O)NCc3ccco3)n2C)cc1,0%,/,/,/,/,/
Cc1ccc2c(c1)N(C)/C(=C/c1cccc[n+]1C)S2,?,11µM*,?,-3%,/,/
CCCCN(CCCC)CC(O)c1cc(Cl)cc2c1-c1ccc(Cl)cc1C2=Cc1ccc(Cl)cc1 (stereo not given),5%,/,/,/,/,/
Cc1cc(N2CCCC2)ccc1/C=C1/C(=O)N(C)C(=S)N1C,?,11µM*,14%,1%,?,?
Nc1ncnc2c1ncn2[C@@H]1O[C@H](C(=O)NC2CC2)[C@@H](O)[C@H]1O,/,/,/,/,12%,0%
CCOC(=O)c1c(-c2ccc(C)cc2)csc1NC(=O)/C(C#N)=C/c1ccc(O)c(OC)c1,10µM*,?,2%,6%,-2%,11µM*
O=C(Cc1ccccc1)N/N=C/c1ccc(-c2ccc([N+](=O)[O-])cc2)o1,7.9µM*,?,?,?,-7%,?
N#Cc1c(C(F)(F)F)cc(-c2cccs2)nc1SCC(=O)Nc1ccc(Cl)cc1,10µM*,?,/,/,/,10µM*
Cc1cc2ccccc2nc1-c1ccccc1F,0%,1%,/,1%,/,/
CCC(C)Sc1cccc(-c2nc3cc(C)ccn3c2NC2CCCCC2)c1 (stereo not given),-8%,22µM*,/,-1%,/,/
Cc1cn(C2OC(COC(=O)c3ccccc3)C(OC(=O)c3ccccc3)C2OC(=O)c2ccccc2)c(=O)[nH]c1=O (stereo not given),2%,-5%,7%,-7%,-2%,-1%
O=C(Nc1ccc(Cl)cc1Cl)c1cnn2c1NC(=C1CC1)C=C2C(F)F,0%,/,/,/,/,/
CSc1nsc(/C=C/Nc2ccc(O)cc2C)c1C#N,?,10µM*,15%,20%,?,?
SMILES,Vif-A3G inh,Vif-APOBEC3F blk,MBNL1 CUG block,TSG101-PTAP inh,CBFb-RUNX1 inh,Epigenetic derep
CC(C)(C)n1ncc2c(=O)n(Cc3cccc(OC(F)F)c3)cnc21,2%,/,/,/,/,/
O=C1Nc2ccc(Br)cc2C1(O)c1ccccc1 (stereo not given),-1%,-16%,9%,-1%,/,/
Cc1ccnc2cc(Cl)cc(Cl)c12,2%,/,/,/,/,/
CCCNC(=O)Cn1c(=O)/c(=C\c2ccc(-c3ccc([N+](=O)[O-])cc3)o2)s/c1=C\C(=O)C(C)(C)C,2%,-394%,/,?,-1%,0.2µM*
CN(C)c1ccc2nc3c(=O)[nH]c(=O)nc-3n(CC(O)C(O)C(O)CO)c2c1 (stereo not given),2%,8.9µM*,?,?,/,/
CC(C)CNc1ncnc2oc(-c3ccco3)c(-c3ccco3)c12,-15%,/,/,/,/,/
COC(=O)CSCc1nc2ccccc2[nH]c1=O,-11%,?,43%,-2%,-1%[2.36 µM],25µM*
O=c1c2ccccc2nc(/C=C/c2ccc([N+](=O)[O-])o2)n1CCCO,?,22µM*,?,-3%,-1%,?
CCOCCCNC(=O)/C(C#N)=C/c1ccc([N+](=O)[O-])o1,?,13µM*,?,-2%,2%,4µM*
Cc1nnc(NC(=O)c2sc3nc(-c4cccs4)cc(C(F)(F)F)c3c2N)s1,?,7.1µM*,13%,?,-20%,9%
CN(C)CCCN(C(=O)/C=C/c1cccs1)c1nc2ccc(F)cc2s1,?,11µM*,-2%,24%,-17%,3%
O=c1[nH]c2ccc(NCc3ccc(-c4ccc(F)cc4)o3)cc2[nH]1,2%,1%,/,/,/,2%
CC(C)(C)n1ncc2c(=O)n(Cc3cccc(C#N)c3)cnc21,-2%,/,/,/,/,/
CN(C)CC(C)(C)CNC(=O)c1ccc(Cc2nc3ccccc3[nH]2)cc1,/,/,/,/,/,-3%
CN1/C(=C/c2cccc[n+]2C)Sc2ccccc21,?,?,?,1%,/,/
Cc1cc2c(cc1C)NC(CC(=O)Nc1cccc(C)c1C)C(=O)N2 (stereo not given),-15%,-5%,/,/,/,-2%
O=S(=O)(Nc1c(Br)cc(Br)c2cccnc12)C1CCCCC1,-1%,/,/,/,/,/
COc1ccccc1CNC(=O)c1ccc(Nc2nc3ccccc3n3nnnc23)cc1,-28%,22µM*,/,/,/,?
COC(=O)c1ccccc1NC(=O)COc1ccccc1C(=O)Nc1ccccc1,-3%,/,/,/,/,/
CCCOCc1cc(CN2CCN(c3cccc(Cl)c3)CC2)c(O)c2ncccc12,-3%,?,/,/,/,?
CC(=O)Nc1cc(O)c2nonc2c1O,-26%,/,/,/,/,/
CC(C)(C)c1ccc(C(=O)C[n+]2cc(Br)cc(Br)c2)cc1,4%,/,/,/,/,/
COc1cc(/C=C/C(=O)O)ccc1O,-1%,4%,/,-4%,11%,1%
C(=Cc1c[nH]c2ccccc12)c1nccc2ccccc12,?,8.9µM*,/,13%,/,/
CCN(CC)c1ccc(/C=C(/C#N)c2nc3ccc(C)cc3[nH]2)c(OC(C)C)c1,?,-2%,11%,?,-24%,5µM*
COc1ccc2c(c1)N(C)/C(=C/c1cccc[n+]1C)S2,13µM*,?,?,0%,/,/

# Compound activity as filed in PubChem BioAssay.
